Screening data as filed in PubChem.
An excerpt weighted towards active compounds, which were near 3.4% of everything screened.
HSF1 activator – increases HSF-1 driven luciferase reporter signal. NIH3T3-HGL HSF-1 luciferase reporter, MG132, 8 h; 100% = twice DMSO control signal. activation, % at 9 µM. 1.7% of 300,000 active. AID 504408;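 active = mean replicate activation of at least 50% with a set share of replicates each reaching 50%; inconclusive = only one of those two conditions met; inactive = mean below 50% and too few replicates reaching it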;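 note: 0% = median of the neutral control wells and 100% = twice that signal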
esBAF inh – SWI/SNF esBAF complex inhibition; mouse ES cells, Bmi1-luciferase knock-in reporter, 24 h; 100% = twice the neutral-well signal; reporter increase, % at 12.5 µM; 2% of 350,000 active; AID 602393; in the data active = activation above about 40%; inconclusive = no clear call, values can overlap the other calls;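 note: 0% = median of the plate's neutral control wells and 100% = double that signal; a rise in the Bmi1 reporter signal indicates esBAF inhibition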
HSF1 inhib – HSF1 inhibition. NIH3T3-HGL HSE-luciferase, MG132-induced, luminescence 8 h; hits give low values. activity change, negative = inhibition, % at 7.5 µM (by protocol). 0.77% of 300,000 active. AID 2098;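 active = more than half of replicate wells show activity change below -50%, luminescence cut by over half; inconclusive = some wells, but at most half, below -50%; inactive = no replicate well below -50%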;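 note: luciferase reports HSF-1 transcriptional activity via heat shock element; 0% = median of DMSO wells and -100% = zero luminescence signal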
Vif imaging – HIV Vif inhibition; HEK293T cells, Vif self-association by quenched fluorescence, imaging, 24 h; inhibition, % at 7.49 µM; 0.35% of 340,000 active; AID 602346; in the data active = inhibition above about 50%, passing the limit was not always enough; inconclusive = no clear call, values can overlap the other calls; inactive = below about 31%
Numbers without * were called inactive; i = inactive; ? = inconclusive; . = no result given; + = active, no number.

SMILES | HSF1 activator | esBAF inh | HSF1 inhib | Vif imaging
Cc1cccc(-c2nnc(NC(=O)c3cccs3)s2)c1 | -84 | 47* | -80* | 4
ON=C1c2ccccc2-c2ccc(Br)cc21 | . | 4 | . | -2
C[C@@H]1CN([C@H](C)CO)C(=O)Cc2cc(NC(=O)c3ccncc3)ccc2O[C@H]1CN(C)C(=O)Nc1ccc(C(F)(F)F)cc1 | . | -1 | . | .
CC(=O)c1sc(Nc2ccccc2)nc1C | . | 36 | . | 10
Cc1ccc(NC(=O)CN2C(=O)NC3(CCCC3)C2=O)c(Cl)c1 | -87 | -1 | -84* | -10
O=C(OCn1ncc(Br)c(Br)c1=O)c1ccccc1Cl | -74 | . | -74* | ?
COc1cc(C)ccc1OCc1cc(C(=O)NC2CCOCC2)no1 | . | 47* | . | .
Nc1cc2c(cc1Br)-c1ccccc1C2=NO | . | 63* | . | -20
COc1ccc(/C=C2\SC(=S)N(CCC(=O)Nc3cccc(O)c3)C2=O)cc1 | 92* | 10 | 67 | -4
COC(=O)c1ccc(N=NN2CCOCC2)cc1 | 16 | . | 9 | 9
O=C(CC(C(=O)O)c1c[nH]c2ccccc12)c1ccccc1 (centres undefined) | 15 | 27* | 9 | 0
CO[C@H]1CN(C)C(=O)c2ccc(NC(=O)NC(C)C)cc2OC[C@@H](C)N(Cc2ccccn2)C[C@H]1C | . | -1 | . | .
COc1ccc(NC(=O)c2cc(C3CC3)on2)c(OC)c1 | -31 | 53* | -13 | 6
Cc1cc(OCCN2CCOCC2)ccc1Cl | 36 | 43* | 14 | -3
O=C(NNC(=S)Nc1cccc(Cl)c1)c1ccccc1 | 29 | ? | 27 | -4
COc1ccc(-c2cn3nc(C)c(C)nc3n2)cc1OC | . | 47* | . | 0
C[C@@H]1CN([C@@H](C)CO)C(=O)Cc2cc(NC(=O)CCC(F)(F)F)ccc2O[C@H]1CN(C)C(=O)NC1CCCCC1 | . | 0 | . | .
COc1ccc(CNC(=O)c2ccc(Br)cc2)cc1 | 29 | . | 8 | .
COc1cc(OC)cc(C(=O)NC(=S)NCc2ccco2)c1 | 121* | . | 67 | -2
CCc1c(C)[nH]c(C(=O)OCc2ccccc2)c1C | ? | . | 35 | 1
CCOC(=O)c1c(C)[nH]c(/C(C)=N/NC(=O)c2cccnc2)c1C | . | 16 | . | .
C=CCn1cccc(C(=O)Nc2ccc(C)cc2)c1=O | 56* | 39 | 19 | -11
COc1ccc(NC(=O)N2CCc3ccccc3C2)c(OC)c1 | 3 | 54* | 10 | -8
O=C(Nc1nc2ccccc2[nH]1)C1CCCC1 | 19 | 38 | 15 | -9
Cn1cnc(S(=O)(=O)N[C@@H]2CC[C@H](CC(=O)Nc3ccc(-c4ccccc4)cc3)O[C@H]2CO)c1 | . | -5 | . | .
SMILES | HSF1 activator | esBAF inh | HSF1 inhib | Vif imaging
CC(C)C(=O)Nc1ccc2c(c1)C(=O)N(C)[C@@H]1CC[C@@H](CC(=O)N[C@H](C)c3ccccc3)O[C@@H]1CO2 | . | -2 | . | .
CCc1ccccc1NCC(=O)Nc1ccc(Cl)c(C(F)(F)F)c1 | 58* | -4 | 26 | -1
CC1=NN(c2ccccc2)C(=O)/C1=C/C=C/c1ccc(N(C)C)cc1 | -8 | . | -7 | 4
O=C(O)CCCCn1c(SCc2ccccc2Cl)nc2ccsc2c1=O | 22 | . | 0 | 59*
C[C@@H]1CN([C@@H](C)CO)C(=O)c2cccc(NC(=O)Nc3ccc4c(c3)OCO4)c2O[C@H]1CN(C)Cc1ccc(Cl)c(Cl)c1 | . | 55* | . | .
O=C1c2ccccc2NC(c2ccccc2O)N1c1ccc(F)cc1 (centres undefined) | 37 | 34 | 4 | 5
COc1cccc(NC(=O)CSc2nnc3ccc(-c4ccncc4)nn23)c1 | 58* | 5 | 16 | -5
O=C(C[C@@H]1CC[C@H]2[C@@H](COC[C@H](O)CN2Cc2cc(F)cc(F)c2)O1)NC1CCCC1 | . | 3 | . | .
Cc1onc(-c2c(F)cccc2Cl)c1C(=O)c1ccc(F)cc1 | 4 | . | -8 | -11
CC1CCCCN1C(=O)c1ccccc1OC1CCN(S(C)(=O)=O)CC1 (centres undefined) | -53 | . | -39 | -1
COc1cccc(OC)c1C(=O)N1CCN=C1SCc1cccnc1 | -24 | -4 | -6 | -3
O=C(C[C@@H]1CC[C@@H]2[C@H](COC[C@@H](O)CN2S(=O)(=O)c2ccccc2)O1)N1CCOCC1 | . | 3 | . | .
CCOC(=O)C(=Cc1cc(=O)c(OC)co1)C(=O)OCC | 94* | . | 80 | 2
COc1ccccc1NC(=O)N(C)C[C@H]1Oc2ncc(Br)cc2C(=O)N([C@@H](C)CO)C[C@H]1C | . | 4 | . | .
C#CCOCCOCCOCCNc1nc(N2CCN(C(=O)CCCCCCCCCCNC(=O)[C@H]([C@@H](C)CC)n3cc(CCCCCN)nn3)CC2)nc(N2CCN(C(=O)CCCCCCCCCCNC(=O)[C@H]([C@@H](C)CC)n3cc(CCCCN=C(N)N)nn3)CC2)n1 | . | -14 | . | +
CCC(C)c1ccc(NC(=O)C2CCCN(c3ncccn3)C2)cc1 (centres undefined) | 16 | 48* | -2 | -8
Cc1noc(C)c1NC(=O)N(C)C[C@H]1OCCCC[C@H](C)Oc2ccc(NS(C)(=O)=O)cc2C(=O)N([C@@H](C)CO)C[C@@H]1C | . | -4 | . | .
Cc1ccc(CNCc2ccc3c(c2)OCO3)cc1 | 8 | -3 | 3 | 27
CCc1nc2ccc(C(=O)N3CCN(c4ccc([N+](=O)[O-])cc4)CC3)cc2nc1CC | 60* | -3 | 24 | 0
Fc1cccc(F)c1/C=N/Nc1ccccn1 | ? | . | 33 | .
CCNC(=S)Nc1ccc2c(c1)oc1ccccc12 | 8 | 63* | 5 | -6
COc1cccc(/C=C2\SC(N3CCCC(C)C3)=NC2=O)c1OC (centres undefined) | 49 | 73* | 33 | -6
Cc1ccc(CCNC(=O)c2sc3nc4n(c(=O)c3c2C)CCC4)cc1 | 2 | 10 | 7 | -8
O=C(Nc1ccccc1)O/N=C/c1ccc(F)cc1 | ? | 48* | 27 | 4
Cc1ccc(S(=O)(=O)N(C)C[C@@H]2OCCCC[C@H](C)Oc3ccc(NC(=O)Nc4ccccc4)cc3C(=O)N([C@H](C)CO)C[C@H]2C)cc1 | . | 2 | . | .
SMILES | HSF1 activator | esBAF inh | HSF1 inhib | Vif imaging
O=C(COc1ccc(Cl)cc1Br)NC(=O)NC1CCCC1 | . | 72* | . | -2
Cn1c(CCNC(=O)c2cccs2)nnc1SCC(=O)Nc1nc(-c2ccccc2)cs1 | 54* | 7 | 11 | -8
CC(C)c1ccc(NC(=O)[C@@H]2CCC(=O)N2C2OC(=O)c3ccccc32)cc1 (some centres undefined) | 18 | 56* | 4 | -1
CCCC#Cc1cnc2c(c1)C(=O)N([C@@H](C)CO)C[C@@H](C)[C@H](CN(C)S(=O)(=O)c1cccc(OC)c1)O2 | . | 7 | . | .
C[C@@H]1CN([C@@H](C)CO)C(=O)c2cc(NS(C)(=O)=O)ccc2O[C@@H](C)CCCCO[C@H]1CN(C)C(=O)CCCN(C)C | . | 3 | . | .
Cc1ccc(CNC(=O)Nc2ccccc2)cc1 | 32 | 46* | 13 | 12
Cc1ccc(NS(=O)(=O)c2cc(Br)cnc2N)cc1C | 47 | -1 | 20 | 10
